This is one part of the list. Activity calls are given as the source filed them. No stated cut-off is given here; in the data, active means inhibition above about 38%; inactive means the rest.
Target: Serine protease Rv3671c (Mycobacterium tuberculosis (strain ATCC 25618 / H37Rv)) (UniProt P9WHR9)
Test: Rv3671c serine protease inhibitors, retest, confirmation, biochemical, fluorescence polarization, M. tuberculosis H37Rv (AID 2761)
Conditions: at 5.96 µM; hits give high values

Sequence of Serine protease Rv3671c (Mycobacterium tuberculosis (strain ATCC 25618 / H37Rv)) (P9WHR9 whole entry, looked up): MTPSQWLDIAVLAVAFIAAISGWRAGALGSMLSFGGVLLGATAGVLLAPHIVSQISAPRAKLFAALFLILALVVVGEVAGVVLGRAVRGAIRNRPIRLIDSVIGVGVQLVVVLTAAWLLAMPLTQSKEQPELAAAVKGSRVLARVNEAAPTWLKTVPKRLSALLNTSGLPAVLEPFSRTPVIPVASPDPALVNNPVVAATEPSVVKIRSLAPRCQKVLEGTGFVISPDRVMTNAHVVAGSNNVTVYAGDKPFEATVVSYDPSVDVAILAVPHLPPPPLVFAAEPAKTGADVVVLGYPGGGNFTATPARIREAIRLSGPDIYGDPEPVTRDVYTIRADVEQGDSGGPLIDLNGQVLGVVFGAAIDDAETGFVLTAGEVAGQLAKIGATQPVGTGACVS

SMILES | inhibition
COCCOC(=O)c1sc(=S)n(CCOC)c1N | 28.9% (inactive)
c1ccc2[nH]c(-c3nc4ccccc4[nH]3)nc2c1 | 66.6% (active)

Source: PubChem BioAssay AID2761 (The Scripps Research Institute Molecular Screening Center, 2010)
